Results taken from the antibiotic and cytotoxicity screens of Wong et al. (2023).
Hit rate of the full screen: of about 39,000 compounds, about 3,300 (8.5%) were called active. Shown is part of a subset that was picked to be rich in actives.

system: HepG2; test: cytotoxicity call (relative viability < 0.9); conditions: 10 µM

Compound | cytotoxicity call
CC(C)NC(=O)N(C)C[C@@H]1Oc2c(NC(=O)C3CCCCC3)cccc2C(=O)N([C@@H](C)CO)C[C@@H]1C | active
C[C@H]1CCCCO[C@@H](CN(C)Cc2ccc(C(=O)O)cc2)[C@@H](C)CN([C@@H](C)CO)C(=O)c2cc(NC(=O)C3CCCCC3)ccc2O1 | inactive
C[C@@H]1CN([C@H](C)CO)C(=O)Cc2cc(NS(=O)(=O)c3ccc(Cl)cc3)ccc2O[C@H]1CN(C)Cc1ccc(C(F)(F)F)cc1 | active
CSCCC(NC(=O)C(Cc1c[nH]c2ccccc12)NC(=O)CCNC(=O)OC(C)(C)C)C(=O)NC(CC(=O)O)C(=O)NC(Cc1ccccc1)C(N)=O (stereo not given) | inactive
C[C@@H]1CCCCO[C@@H](CN(C)CC2CCCCC2)[C@H](C)CN([C@@H](C)CO)C(=O)c2cc(NS(=O)(=O)c3ccc(Cl)cc3)ccc2O1 | inactive
C[C@H]1CN([C@@H](C)CO)C(=O)Cc2cc(N(C)C)ccc2O[C@@H]1CN(C)S(=O)(=O)c1ccc(Cl)cc1 | inactive
C[C@@H]1CN([C@@H](C)CO)C(=O)c2c(c3ccccc3n2C)-c2ccccc2CO[C@H]1CN(C)Cc1ccc(Oc2ccccc2)cc1 | inactive
N=C(NO)C(=O)Nc1ccccc1 | inactive
C[C@@H]1CCCCO[C@@H](CN(C)Cc2ccc(Cl)c(Cl)c2)[C@@H](C)CN([C@@H](C)CO)C(=O)c2cc(NS(C)(=O)=O)ccc2O1 | inactive
COc1ccc2cc3[n+](cc2c1OC)CCc1cc2c(cc1-3)OCO2.[Cl-] | active
CC1CN(c2c(F)c(N)c3c(=O)c(C(=O)O)cn(C4CC4)c3c2F)CC(C)N1 (stereo not given) | inactive
COc1ccc(-c2cc(=O)c3c(O)c(OC)c(O[C@H]4O[C@H](CO[C@@H]5O[C@@H](C)[C@H](O)[C@@H](O)[C@H]5O)[C@@H](O)[C@H](O)[C@H]4O)cc3o2)cc1 | inactive
CC(C)C[C@@H]1NC(=O)[C@H]2C[C@@H](C(=O)NCCCC[N+](C)(C)C)[C@@H](c3cccc(OCCO)c3)N2C1=O | inactive
C[C@@H]1CCCCO[C@H](CN(C)C(=O)Cc2ccccc2)[C@@H](C)CN([C@@H](C)CO)C(=O)c2cc(NC(=O)Nc3ccc(F)cc3)ccc2O1 | inactive
CC(C)CC#Cc1cnc2c(c1)C(=O)N([C@H](C)CO)C[C@@H](C)[C@@H](CN(C)S(=O)(=O)c1ccccc1)O2 | inactive
CCc1nc2ccc(C(=O)N3CCN(S(=O)(=O)CC)CC3)cn2c1N(C=O)Cc1ccc(OC)cc1 | inactive
CN[C@@H](C)C(=O)N[C@H]1CN(C(=O)CC(C)C)CC[C@H]2CC[C@@H](C(=O)NC(c3ccccc3)c3ccccc3)N2C1=O | active
Cc1noc(C)c1NC(=O)N(C)C[C@H]1Oc2ccc(NS(=O)(=O)c3cn(C)cn3)cc2CC(=O)N([C@H](C)CO)C[C@@H]1C | inactive
C[C@@H]1CN([C@H](C)CO)C(=O)c2cc(NC(=O)Cn3cnnn3)ccc2O[C@@H]1CN(C)S(=O)(=O)c1cn(C)cn1 | inactive
COc1cccc(CNC(=O)c2cc3c(c(-c4cccc(-c5ccncc5)c4)n2)[C@@H](CCO)N([S@@](=O)C(C)(C)C)C3)c1 | inactive
N=C(N)NCCCCNC(=N)N.O=S(=O)(O)O | inactive
Cc1ccc(S(=O)(=O)Nc2ccc3c(c2)CC(=O)N([C@@H](C)CO)C[C@@H](C)[C@H](CN(C)Cc2ccc(Oc4ccccc4)cc2)O3)cc1 | inactive
C[C@H]1CN([C@@H](C)CO)C(=O)c2cc(NS(=O)(=O)c3cn(C)cn3)ccc2O[C@H]1CN(C)Cc1ccccc1 | inactive
COc1ccc([C@@H](NC(=O)C2CCN(Cc3ccc(Oc4ccccc4)cc3)CC2)c2ccccn2)cc1 | inactive
CC(=O)O[C@@H]1[C@H](OC(C)=O)N(C)C(=O)N1C | inactive

Compound | cytotoxicity call
Cc1ccc(S(=O)(=O)Nc2cccc3c2O[C@@H](CN(C)Cc2ccc(Cl)c(Cl)c2)[C@@H](C)CN([C@H](C)CO)C3=O)cc1 | inactive
CCN(CC)CCNC(=O)c1cc(Br)c(N)cc1OC | inactive
COc1ccc(NC(=O)Nc2ccc3c(c2)C(=O)N([C@@H](C)CO)C[C@H](C)[C@H](CN(C)Cc2ccc(C(F)(F)F)cc2)O3)cc1 | inactive
C[C@@H]1CN([C@H](C)CO)C(=O)c2cc(NC(=O)CCCN(C)C)ccc2O[C@@H](C)CCCCO[C@H]1CN(C)CC1CCCCC1 | inactive
C[C@@H]1CN([C@H](C)CO)C(=O)c2cccc(NC(=O)Nc3ccc(C(F)(F)F)cc3)c2O[C@@H]1CN(C)Cc1ccc(C(F)(F)F)cc1 | active
C[C@H](CO)N1C[C@H](C)[C@@H](CN(C)C(=O)Nc2ccc(-c3ccccc3)cc2)OCc2ccccc2-c2c(n(C)c3ccccc23)C1=O | inactive
O=C(O)c1cc(=O)c2ccccc2o1 | inactive
C=c1cc(C)ccc1=C1NN=C(NC(C)=O)O1 | inactive
C[C@H]1CCCCO[C@H](CN(C)C(=O)c2ccncc2)[C@@H](C)CN([C@@H](C)CO)C(=O)c2cc(NS(=O)(=O)c3ccc(Cl)cc3)ccc2O1 | inactive
C[C@@H]1CN([C@@H](C)CO)C(=O)CCCn2cc(nn2)CO[C@@H]1CN(C)C(=O)Nc1cccc2ccccc12 | inactive
Cl.NCCCC(N)C(=O)O (stereo not given) | active
COc1ccc(NC(=O)Nc2cccc3c2O[C@H](CN(C)Cc2ccc(Cl)c(Cl)c2)[C@@H](C)CN([C@@H](C)CO)C3=O)cc1 | inactive
C[C@H](CO)N1C[C@H](C)[C@H](CN(C)C(=O)Nc2ccc(C(F)(F)F)cc2)Oc2c(NC(=O)c3ccc(-c4nccs4)cc3)cccc2C1=O | inactive
Cc1ccc(S(=O)(=O)N(C)C[C@H]2Oc3ccc(NS(=O)(=O)c4cn(C)cn4)cc3C(=O)N([C@H](C)CO)C[C@H]2C)cc1 | inactive
CC(CCC(=O)O)C1CCC2C3C(O)CC4CC(O)CCC4(C)C3CCC12C (stereo not given) | inactive
CC(=O)OC(C)C[N+](C)(C)C.[Cl-] (stereo not given) | active
COc1cccc(NC(=O)N(C)C[C@H]2Oc3ncc(C#Cc4ccncc4)cc3C(=O)N([C@H](C)CO)C[C@H]2C)c1 | active
O=C(C[C@H]1C=C[C@@H](NC(=O)CN2CCOCC2)[C@H](CO)O1)NCc1cccc(F)c1 | inactive
Cc1noc(C)c1S(=O)(=O)Nc1ccc2c(c1)C(=O)N([C@H](C)CO)C[C@H](C)[C@H](CN(C)Cc1ccc(C(F)(F)F)cc1)OCCCC[C@@H](C)O2 | inactive
C[C@@H]1CN([C@H](C)CO)C(=O)c2cc(NC(=O)Nc3ccccc3)ccc2O[C@H]1CN(C)S(=O)(=O)c1cn(C)cn1 | active
CCOC(=O)c1ccc(N2NC(=O)/C(=C/c3ccc([N+](=O)[O-])o3)C2=O)cc1 | inactive
CC(C)NC(=O)N(C)C[C@@H]1Oc2ccc(NC(=O)CCC(F)(F)F)cc2C(=O)N([C@H](C)CO)C[C@H]1C | inactive
C[C@@H]1CN([C@@H](C)CO)C(=O)Cc2cc(NC(=O)Nc3ccc4c(c3)OCO4)ccc2O[C@H]1CN(C)Cc1ccc(C(=O)Nc2ccccc2N)cc1 | inactive
C[C@@H]1CCCCO[C@H](CN(C)Cc2ccc(C(=O)O)cc2)[C@@H](C)CN([C@H](C)CO)C(=O)c2cc(NC(=O)Nc3ccccc3)ccc2O1 | inactive
Cc1nc(CSCc2ccc(Cl)cc2Cl)cs1 | inactive

Compound | cytotoxicity call
O=C(C[C@H]1C=C[C@H](NC(=O)C2CC2)[C@H](CO)O1)NCCCN1CCOCC1 | inactive
C[C@H](CO)N1C[C@H](C)[C@@H](CN(C)Cc2ccc(C(F)(F)F)cc2)Oc2ccc(NC(=O)CCCCCC(=O)Nc3ccccc3N)cc2C1=O | inactive
C[C@@H]1CCCCO[C@@H](CN(C)C(=O)Nc2ccc(F)cc2)[C@@H](C)CN([C@H](C)CO)C(=O)c2cc(NC(=O)NC3CCCCC3)ccc2O1 | inactive
C[C@H](CO)N1C[C@H](C)[C@@H](CN(C)C(=O)c2cc(Cl)cc(Cl)c2)OCc2ccccc2-c2c(n(C)c3ccccc23)C1=O | active
C[C@@H](Oc1ccccc1Cl)c1nc2ccc(Cl)cc2[nH]1 | inactive
Cc1noc(C)c1S(=O)(=O)Nc1ccc2c(c1)CC(=O)N([C@H](C)CO)C[C@@H](C)[C@H](CN(C)S(=O)(=O)c1ccc(F)cc1)O2 | inactive
C[C@@H]1CN([C@@H](C)CO)C(=O)c2cccc(NC(=O)c3cnccn3)c2O[C@H]1CN(C)Cc1ccccc1 | inactive
CC1(C)SC2C(NC(=O)C(N)c3ccccc3)C(=O)N2C1C(=O)[O-].[Na+] (stereo not given) | inactive
C[C@H](CO)N1C[C@H](C)[C@@H](CN(C)C(=O)Nc2ccc3c(c2)OCO3)Oc2ccc(NC(=O)Nc3cccc4ccccc34)cc2C1=O | inactive
C[C@@H]1CN([C@H](C)CO)C(=O)Cc2cc(N(C)C)ccc2O[C@@H]1CN(C)S(=O)(=O)c1ccc(Cl)cc1 | inactive
COc1ccc2c3c(n(c2c1)C)[C@@H](CO)N(C[C@]13CCN(CC1)Cc1ccccc1F)C(=O)Nc1ccc(cc1)F | active
Cc1ccc(S(=O)(=O)Nc2ccc3c(c2)C(=O)N([C@H](C)CO)C[C@@H](C)[C@H](CN(C)Cc2ccc(C(F)(F)F)cc2)OCCCC[C@@H](C)O3)cc1 | active
C[C@H]1CN([C@@H](C)CO)C(=O)c2cc(NC(=O)Cc3cn(C)c4ccccc34)ccc2O[C@H]1CN(C)Cc1ccc(Oc2ccccc2)cc1 | inactive
COCC(=O)Nc1ccc2c(c1)OC[C@@H](C)N(C(=O)CN1CCOCC1)C[C@@H](C)[C@H](OC)CN(C)C2=O | inactive
C[C@@H]1CN([C@H](C)CO)C(=O)Cc2cc(NS(=O)(=O)c3ccc(F)cc3)ccc2O[C@@H]1CN(C)Cc1ccc(Oc2ccccc2)cc1 | active
CC(C)(C)c1ccc(C(=O)CCCN2CCC(OC(c3ccccc3)c3ccccc3)CC2)cc1 | active
Cc1noc(C)c1S(=O)(=O)Nc1ccc2c(c1)CC(=O)N([C@H](C)CO)C[C@@H](C)[C@H](CN(C)S(=O)(=O)c1ccccc1)O2 | inactive
C[C@@H]1CCCCO[C@@H](CN(C)Cc2ccc(Cl)c(Cl)c2)[C@H](C)CN([C@H](C)CO)C(=O)c2cc(NC(=O)Nc3ccccc3)ccc2O1 | active
CSc1cc(-c2ccc(Cl)cc2)nc(-c2cccs2)c1 | inactive
COc1cc2c(c3ccccc13)OC(C)(C)C=C2 | inactive
C[C@@H]1CN([C@H](C)CO)C(=O)c2c(c3ccccc3n2C)-c2ccccc2CO[C@@H]1CN(C)S(=O)(=O)c1ccc(C(F)(F)F)cc1 | inactive
O=C(C[C@H]1CC[C@H]2[C@@H](COC[C@@H](O)CN2C(=O)c2ccc(F)cc2)O1)NCCCN1CCOCC1 | inactive
C[C@H](CO)N1C[C@H](C)[C@H](CN(C)S(=O)(=O)c2ccc(F)cc2)Oc2ccc(NC(=O)Cn3cnnn3)cc2C1=O | inactive
Cc1ccc(S(=O)(=O)N(C)C[C@@H]2OCCCC[C@@H](C)Oc3ccc(NC(=O)Nc4c(C)noc4C)cc3C(=O)N([C@@H](C)CO)C[C@H]2C)cc1 | inactive
